Assay outcomes from PubChem.
Sampled rows, rich in hits. Any-hit rate of the full collection: about 2.3%.
C diff HTS – C. difficile growth inhibition. growth activity, negative = inhibition, % at 16 µg/mL (by protocol). 86,000 tested, 0.25% active. Clostridium difficile clinical isolate growth, OD600, 24 h; active compounds read low;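 active = mean growth activity at or below -80% and every replicate also at or below -80%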;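 also: 0% = DMSO wells and -100% = levofloxacin 16 µg/mL wells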
Pf Dd2 inh – P. falciparum Dd2 growth inhibition; activity change, % at 10 µM; SYBR Green, 72 h; active compounds read low; 94,000 tested, 2.3% active; AID 1159554; in the data active = activity change below about -80%
Active calls of the source: *; . = not tested or not shown; ! = a repeat was not active.

SMILES	C diff HTS	Pf Dd2 inh
COc1ccc2c3c(n(C)c2c1)[C@@H](CO)N(C(=O)c1cnccn1)CC31CN(C(=O)c2ccncc2)C1	.	26.4
COc1ccccc1-c1ccccc1[C@H]1[C@@H](CO)N(C(=O)C2CCC2)[C@H]1C#N	-6.9	-1.7
C[C@@H]1CN([C@@H](C)CO)C(=O)c2cccc(NC(=O)CCCCCC(=O)Nc3ccccc3N)c2O[C@H]1CN(C)C	0.8	-62.0
CCCN(C)C[C@H]1OCCCC[C@H](C)Oc2ccc(NC(=O)c3ccncc3)cc2C(=O)N([C@H](C)CO)C[C@H]1C	-0.3	-85.8*
O=C(N[C@@H]1CC[C@H](CCn2cc(C3CCCC3)nn2)O[C@H]1CO)c1cccnc1	0.8	-28.0
O=C(NCC[C@H]1CC[C@@H](NS(=O)(=O)c2ccc(Cl)cc2)[C@@H](CO)O1)c1ccc2c(c1)OCO2	-1.7	-7.6
O=C(C[C@H]1C=C[C@@H](NC(=O)CN2CCOCC2)[C@H](CO)O1)NCc1cccc(F)c1	.	24.8
N#C[C@H]1[C@H](c2ccccc2-c2cccc(F)c2)[C@@H](CO)N1C(=O)C1CC1	3.3	22.9
O=C(Cc1ccccc1)N1CC[C@H]2[C@H](CO)Nc3ccc(C#Cc4cccc(F)c4)cc3[C@H]21	3.2	-59.5
Cc1ccccc1S(=O)(=O)N(C)C[C@H]1OCc2ccccc2-c2ccccc2C(=O)N([C@H](C)CO)C[C@H]1C	-2.2	-85.6*
CO[C@@H]1CN(C)C(=O)c2ccc(NC(=O)c3nc4ccccc4s3)cc2OC[C@H](C)N(Cc2ccncc2)C[C@@H]1C	.	-95.9*
CNC[C@@H]1Oc2cc(C#Cc3cccc(OC)c3)ccc2S(=O)(=O)N([C@H](C)CO)C[C@H]1C	13.6	-68.5
C[C@H](CO)N1C[C@H](C)[C@H](CN(C)C(=O)Nc2cccc3ccccc23)OCCCC[C@H](C)Oc2ccc(NC(=O)Nc3ccc(F)cc3)cc2C1=O	-3.1	-48.3
CO[C@@H]1CN(C)C(=O)c2ccc(NC(=O)c3nc4ccccc4s3)cc2OC[C@@H](C)N(Cc2ccncc2)C[C@@H]1C	.	-71.7
C[C@@H]1CN([C@H](C)CO)C(=O)c2cccc(NC(=O)C3CCCCC3)c2O[C@H]1CN(C)Cc1ccc(C(=O)Nc2ccccc2N)cc1	14.7	-85.5*
C[C@@H]1CN([C@@H](C)CO)C(=O)c2c(c3ccccc3n2C)-c2ccccc2CO[C@H]1CN(C)S(=O)(=O)c1ccccc1F	20.2	-74.3
CCCC#Cc1ccc2c(c1)O[C@@H](CN(C)Cc1ccncc1)[C@H](C)CN([C@@H](C)CO)S2(=O)=O	15.5	-86.8*
C[C@@H]1CN([C@@H](C)CO)C(=O)c2cc(NS(C)(=O)=O)ccc2O[C@@H](C)CCCCO[C@@H]1CN(C)Cc1ccccc1	-3.8	-94.5*
Cc1noc(C)c1S(=O)(=O)N(C)C[C@H]1Oc2ccc(NS(=O)(=O)c3ccc(Cl)cc3)cc2CC(=O)N([C@@H](C)CO)C[C@@H]1C	-5.6	-16.9
C[C@@H](NC(=O)C[C@@H]1CC[C@H](NC(=O)CN2CCOCC2)[C@@H](CO)O1)c1ccccc1	.	6.1
CCNC(=O)Nc1ccc2c(c1)C(=O)N(C)[C@H]1CC[C@H](CC(=O)NCC3CC3)O[C@H]1CO2	23.2	7.9
COc1ccc2c3c(n(C)c2c1)[C@H](CO)N(Cc1ccc(F)cc1)CC31CCN(CC2CC2)CC1	1.2	-83.9*
C[C@@H]1CN([C@H](C)CO)C(=O)c2cccc(NC(=O)C3CCCCC3)c2O[C@@H]1CN(C)Cc1ccc(C(=O)Nc2ccccc2N)cc1	3.5	-84.0*
C[C@@H]1CCCCO[C@H](CN(C)Cc2ccc3c(c2)OCO3)[C@H](C)CN([C@H](C)CO)C(=O)c2cc(NC(=O)Cc3ccccc3)ccc2O1	1.5	-65.5
C[C@@H]1CN([C@H](C)CO)C(=O)c2cc(NC(=O)Nc3ccc(C(F)(F)F)cc3)ccc2O[C@@H](C)CCCCO[C@@H]1CN(C)Cc1ccncc1	-3.7	-77.2
SMILES	C diff HTS	Pf Dd2 inh
CCC(=O)N1[C@H](CO)[C@H](c2ccc(C3=CCCC3)cc2)[C@H]1CNC(=O)CN(C)C	1.2	11.4
C[C@H](CO)N1C[C@H](C)[C@H](CN(C)Cc2ccc(Oc3ccccc3)cc2)Oc2ccc(NC(=O)CCCCCC(=O)Nc3ccccc3N)cc2CC1=O	2.0	-84.3*
CCCNC(=O)Nc1ccc2c(c1)OC[C@H](C)N(Cc1ccccc1)C[C@H](C)[C@@H](OC)CN(C)C2=O	-19.2	-34.8
CO[C@@H]1CN(C)C(=O)c2cc(NC(=O)CC(F)(F)F)ccc2OC[C@@H](C)N(C(C)=O)C[C@@H]1C	-10.6	27.1
CC(C)NC(=O)N1CC2(C1)[C@H](c1ccccc1)[C@@H](CO)N2Cc1ccccc1	5.0	21.6
CN1C(=O)c2cc(NS(=O)(=O)c3ccc(F)cc3)ccc2OC[C@H]2O[C@@H](CC(=O)NCC(F)(F)F)CC[C@H]21	-6.2	-5.0
C[C@H](CO)N1C[C@H](C)[C@H](CN(C)Cc2ccc(Cl)c(Cl)c2)OCCCC[C@H](C)Oc2ccc(NC(=O)c3ccccc3)cc2C1=O	25.7	9.1
C[C@H]1CN([C@@H](C)CO)C(=O)c2cccc(NC(=O)C3CC3)c2O[C@H]1CN(C)C(=O)NC1CCCCC1	16.3	32.7
CCCN(C)C[C@H]1OCCCC[C@@H](C)Oc2ccc(NC(=O)c3ccncc3)cc2C(=O)N([C@H](C)CO)C[C@@H]1C	-0.1	-18.8
COc1cccc(NC(=O)N(C)C[C@H]2OCc3ccccc3-c3c(n(C)c4ccccc34)C(=O)N([C@@H](C)CO)C[C@@H]2C)c1	3.8	-84.9*
O=C(Cc1ccncc1)NCC[C@@H]1CC[C@@H](NC(=O)Nc2ccc(F)cc2)[C@@H](CO)O1	0.5	-5.1
CN(C)C(=O)c1cccc(-c2ccc3c(c2)[C@H]2[C@H](CCN2C(=O)C2CC2)[C@@H](CO)N3)c1	-0.1	-94.0*
C[C@H](CO)N1C[C@H](C)[C@H](CN(C)Cc2ccc(Cl)c(Cl)c2)Oc2c(NC(=O)CCCCCC(=O)Nc3ccccc3N)cccc2C1=O	1.6	-88.4*
CS(=O)(=O)N1[C@H](C#N)[C@@H](c2ccccc2-c2ccc(F)cc2)[C@@H]1CO	-2.0	-23.7
Fc1cccc(CN2[C@@H]3CNC[C@H]2C3c2ccc(-c3cccc(F)c3)cc2)c1 (some centres not stated)	-98.9*!	-53.4
Fc1ccc(-c2ccc(C3[C@@H]4CN(Cc5ccccc5)C[C@H]3N4)cc2)cc1 (some centres not stated)	-94.1*!	-81.8*!
C/C=C/c1ccc(C2[C@H]3CNC[C@@H]2N3Cc2ccc3c(c2)OCO3)cc1 (some centres not stated)	5.8	-28.1
COc1ccc(S(=O)(=O)Nc2ccc3c(c2)C(=O)N([C@@H](C)CO)C[C@@H](C)[C@@H](CN(C)S(=O)(=O)c2ccc(OC)cc2)OCCCC[C@H](C)O3)cc1	-0.2	-85.0*
